Assay results taken from publication PMC3820963, “The RNA Binding Protein RBM38 (RNPC1) Regulates Splicing during Late Erythroid Differentiation”.

Molecular target: T1, Rbm38-FF (Mus musculus, UniProt Q62176 1-237)
T1 sequence: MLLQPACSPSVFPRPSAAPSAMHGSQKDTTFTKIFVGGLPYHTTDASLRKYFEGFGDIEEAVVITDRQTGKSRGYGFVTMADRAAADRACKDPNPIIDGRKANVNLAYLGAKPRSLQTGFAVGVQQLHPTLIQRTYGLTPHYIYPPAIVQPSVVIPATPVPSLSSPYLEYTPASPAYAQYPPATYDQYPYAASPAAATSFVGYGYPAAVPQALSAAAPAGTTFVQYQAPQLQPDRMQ
Test: SELEX-Seq; 16 mM HEPES pH 7.9, 150 mM KCl, 2 mM MgCl2, 60 uM EDTA, 1 mM DTT, 6% glycerol, 0.01 ug/uL heparin, 0.15 mM PMSF, 0.2 U/uL SUPERase-In, room temperature, 30 min; high values mean tight binding
Settings: protein: recombinant; tags: C-terminal 2xFLAG with TEV remnant (SBP removed by TEV cleavage); ssRNA

GUGUGUC
binding signal: 0.00739 fraction of reads

UUGUGUU
binding signal: 0.00601 fraction of reads

AUGUGUG
binding signal: 0.00771 fraction of reads

UGGUGUG
binding signal: 0.00917 fraction of reads

GUGUUGU
binding signal: 0.00863 fraction of reads

UGUGGUG
binding signal: 0.00628 fraction of reads

GUUUGUG
binding signal: 0.00579 fraction of reads

GGUGUGU
binding signal: 0.0109 fraction of reads

GUGUGUU
binding signal: 0.0136 fraction of reads

GUGUGCG
binding signal: 0.00564 fraction of reads

GUGUGUA
binding signal: 0.00612 fraction of reads

GUGGUGU
binding signal: 0.00782 fraction of reads

UGUGUGU
binding signal: 0.0159 fraction of reads

GCGUGUG
binding signal: 0.00853 fraction of reads

GUGUUUG
binding signal: 0.00702 fraction of reads

GUGUGGG
binding signal: 0.00755 fraction of reads

UGUUGUG
binding signal: 0.00859 fraction of reads

CGUGUGU
binding signal: 0.01 fraction of reads

GAGUGUG
binding signal: 0.00663 fraction of reads

GUGUGGU
binding signal: 0.00929 fraction of reads

UGUGUUG
binding signal: 0.00826 fraction of reads

UGUGUGG
binding signal: 0.00894 fraction of reads

GUGCGUG
binding signal: 0.0063 fraction of reads

UGUGUUU
binding signal: 0.00792 fraction of reads

UGCGUGU
binding signal: 0.00637 fraction of reads

AGUGUGU
binding signal: 0.0103 fraction of reads

CAGUGUG
binding signal: 0.00615 fraction of reads

UGUGUGC
binding signal: 0.00732 fraction of reads

GUUGUGU
binding signal: 0.00961 fraction of reads

CGGUGUG
binding signal: 0.00653 fraction of reads

UUGUGUG
binding signal: 0.00989 fraction of reads

UUUGUGU
binding signal: 0.00629 fraction of reads

GGUGUGG
binding signal: 0.00694 fraction of reads

GGCGUGU
binding signal: 0.00692 fraction of reads

GGGUGUG
binding signal: 0.0067 fraction of reads

GUGUGUG
binding signal: 0.016 fraction of reads
